Data taken from PubChem BioAssay (NCI).
About 83,000 compounds went through this panel and 20% of them were active in at least one assay; those are over-represented in the sample as a whole.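 96-well plates, one dose, 48 hours. Percent growth reported; active if below 10.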 Unmarked numbers belong to inactive results. Active and inactive are the calls of the source.

Columns and labels:
Test in all cases: NCI-60 one-dose screen, 48 h (100 = growth as untreated, 0 = no growth, -100 = all killed)
Conditions in all cases: 10 µM unless noted
[1] = system: HCT-15 colon
[2] = system: HT29 colon
[3] = system: SNB-75 CNS
[4] = system: SNB-19 CNS
[5] = system: U251 CNS
[6] = system: PC-3 prostate
[7] = system: SK-MEL-5 melanoma
[8] = system: UACC-62 melanoma
[9] = system: LOX IMVI melanoma
[10] = system: SK-MEL-28 melanoma
[11] = system: SK-MEL-2 melanoma
[12] = system: EKVX NSCLC
[13] = system: SN12C renal
[14] = system: UO-31 renal
[15] = system: TK-10 renal
[16] = system: ACHN renal
[17] = system: CAKI-1 renal
[18] = system: A498 renal
[19] = system: CCRF-CEM leukemia
[20] = system: MOLT-4 leukemia

Q: `CC1=CC(=O)C2=C(C)CC(OC(=O)CCc3ccccc3)[C@@H]3[C@H](OC(=O)[C@@H]3C)[C@@H]12` (stereo partly drawn) was tested. Which growth [1] did it give?
A: Its growth is 81.7%.

Q: And the growth [2]?
A: The growth was 78.1%.

Q: What about the growth [3] of the same compound?
A: The growth was 95.8%.

Q: And the growth [4]?
A: The growth was 93.6%.

Q: And the growth [5]?
A: The growth was 102%.

Q: What about the growth [6] of the same compound?
A: The growth was 76.7%.

Q: What about the growth [7] of the same compound?
A: The growth was 82%.

Q: And the growth [8]?
A: Its growth is 72.7%.

Q: What about the growth [9] of the same compound?
A: Its growth is 95.9%.

Q: And the growth [10]?
A: Its growth is 100%.

Q: And the growth [11]?
A: The growth was 103%.

Q: And the growth [12]?
A: Its growth is 102%.

Q: What about the growth [13] of the same compound?
A: Its growth is 95.3%.

Q: What about the growth [14] of the same compound?
A: Its growth is 79.1%.

Q: What about the growth [15] of the same compound?
A: The growth was 102%.

Q: And the growth [16]?
A: The growth was 101%.

Q: And the growth [17]?
A: The growth was 86.1%.

Q: And the growth [18]?
A: Its growth is 82.4%.

Q: What about the growth [19] of the same compound?
A: The growth was 88.7%.

Q: And the growth [20]?
A: The growth was 83.6%.

Q: What does the source list for `C=CC(=O)N1CC=C(c2cc3c(N[C@H](C)c4ccccc4)ncnc3[nH]2)CC1`?
A: growth [1]: 82.6%; growth [2]: 54%; growth [3]: -0.73% (active); growth [4]: 91.9%; growth [5]: 94.6%; growth [6]: 82.7%; growth [7]: 95.5%; growth [8]: 85.5%; growth [9]: 56.2%; growth [10]: 104%; growth [11]: 106%; growth [12]: 30.5%; growth [13]: 22.4%; growth [14]: 19%; growth [15]: -3.79% (active); growth [16]: 15.1%; growth [17]: 11.3%; growth [18]: -17.4% (active); growth [20]: 97.8%

Q: Which growth [1] does the source give for `NC(N)=Nc1ccc(Nc2cccc(Oc3ccc(Cl)c(C(F)(F)F)c3)c2)cn1` here?
A: The growth was 42%.

Q: What about the growth [2] of the same compound?
A: Its growth is 18.9%.

Q: What about the growth [3] of the same compound?
A: The growth was 52.7%.

Q: What about the growth [4] of the same compound?
A: Its growth is 24.3%.

Q: And the growth [5]?
A: The growth was -68.8% (active).

Q: What about the growth [6] of the same compound?
A: Its growth is -55.8% (active).

Q: And the growth [7]?
A: The growth was 28.3%.

Q: What about the growth [8] of the same compound?
A: Its growth is 45.6%.

Q: What about the growth [9] of the same compound?
A: Its growth is -97.2% (active).

Q: And the growth [10]?
A: Its growth is 60.7%.

Q: What about the growth [11] of the same compound?
A: The growth was 74.9%.

Q: What about the growth [12] of the same compound?
A: Its growth is 30.5%.

Q: And the growth [13]?
A: Its growth is -71.8% (active).

Q: And the growth [14]?
A: The growth was 56.4%.

Q: And the growth [15]?
A: The growth was 81.7%.

Q: And the growth [16]?
A: Its growth is 55.7%.

Q: And the growth [17]?
A: Its growth is 42.9%.

Q: And the growth [18]?
A: The growth was 62.8%.

Q: What about the growth [19] of the same compound?
A: The growth was -9.86% (active).

Q: And the growth [20]?
A: The growth was 0.616% (active).

Q: With `CCN(CC)CCn1c2ccc(O)cc2c2sc3cc(OC)ccc3c(=O)c21` as the compound, how does the growth [1] read?
A: The growth was 4.47% (active).

Q: What about the growth [2] of the same compound?
A: Its growth is -13.8% (active).

Q: And the growth [3]?
A: Its growth is 40.7%.

Q: What about the growth [4] of the same compound?
A: Its growth is 25.7%.

Q: What about the growth [5] of the same compound?
A: Its growth is 16.1%.

Q: And the growth [6]?
A: The growth was 30.5%.

Q: And the growth [7]?
A: The growth was 76.7%.

Q: What about the growth [8] of the same compound?
A: Its growth is 28.5%.

Q: And the growth [9]?
A: Its growth is -86% (active).

Q: And the growth [10]?
A: Its growth is 2.25% (active).

Q: And the growth [11]?
A: Its growth is 55.6%.

Q: What about the growth [12] of the same compound?
A: The growth was 43.5%.

Q: And the growth [13]?
A: Its growth is 21.5%.

Q: And the growth [14]?
A: Its growth is 26.8%.

Q: And the growth [15]?
A: The growth was 61.7%.

Q: What about the growth [16] of the same compound?
A: Its growth is 12.4%.

Q: What about the growth [17] of the same compound?
A: Its growth is 14.5%.

Q: What about the growth [18] of the same compound?
A: The growth was 73.3%.

Q: And the growth [19]?
A: The growth was 21.8%.

Q: And the growth [20]?
A: Its growth is 5.44% (active).

Q: With `NS(=O)(=O)c1ccc(Nc2cc(-c3ccccc3)nc(SCC(=O)c3ccccc3)n2)cc1` as the compound, how does the growth [1] read?
A: Its growth is 99.4%.

Q: What about the growth [2] of the same compound?
A: Its growth is 106%.

Q: What about the growth [3] of the same compound?
A: The growth was 91.6%.

Q: And the growth [4]?
A: Its growth is 91.7%.

Q: And the growth [5]?
A: Its growth is 100%.

Q: What about the growth [6] of the same compound?
A: The growth was 98.4%.

Q: And the growth [7]?
A: The growth was 98.6%.

Q: And the growth [8]?
A: Its growth is 91.1%.

Q: What about the growth [9] of the same compound?
A: The growth was 97.8%.

Q: And the growth [10]?
A: Its growth is 104%.

Q: And the growth [11]?
A: Its growth is 105%.

Q: And the growth [12]?
A: Its growth is 97.9%.

Q: And the growth [13]?
A: The growth was 96%.

Q: And the growth [14]?
A: Its growth is 86%.

Q: What about the growth [15] of the same compound?
A: The growth was 129%.

Q: What about the growth [16] of the same compound?
A: The growth was 105%.

Q: What about the growth [17] of the same compound?
A: The growth was 90%.

Q: What about the growth [18] of the same compound?
A: The growth was 94.9%.

Q: What about the growth [19] of the same compound?
A: Its growth is 98.3%.

Q: What about the growth [20] of the same compound?
A: The growth was 105%.

Q: Which results are given for `C[C@@H](Nc1c(C#N)cnc2ccc(-c3cnc(Cl)c(NS(C)(=O)=O)c3)cc12)c1ccccc1`?
A: growth [1]: 10.2%; growth [2]: 11.6%; growth [3]: -30% (active); growth [4]: 15.7%; growth [5]: 15.2%; growth [6]: 5.67% (active); growth [7]: -82.8% (active); growth [8]: -12% (active); growth [9]: -24.6% (active); growth [10]: 5.72% (active); growth [11]: -29.4% (active); growth [12]: -9.44% (active); growth [13]: 9.48% (active); growth [14]: 4.15% (active); growth [15]: -17.9% (active); growth [16]: 8.09% (active); growth [17]: -18.4% (active); growth [18]: -49.8% (active); growth [19]: 2.97% (active); growth [20]: -35.6% (active)

Q: Which growth [1] does the source give for `C=C(C)[C@@H]1CC[C@]2(COP(=O)(OCC)OCC)CC[C@]3(C)[C@H](CC[C@@H]4[C@@]5(C)CCCNC(C)(C)[C@@H]5CC[C@]43C)[C@@H]12` here?
A: Its growth is 16.6%.

Q: And the growth [2]?
A: The growth was 5.58% (active).

Q: And the growth [3]?
A: Its growth is 37%.

Q: What about the growth [4] of the same compound?
A: The growth was 58.3%.

Q: And the growth [5]?
A: Its growth is 37.4%.

Q: And the growth [6]?
A: The growth was 26.3%.

Q: What about the growth [7] of the same compound?
A: The growth was 37.4%.

Q: And the growth [8]?
A: The growth was 80.3%.

Q: And the growth [9]?
A: Its growth is -87.9% (active).

Q: And the growth [10]?
A: The growth was -38.2% (active).

Q: And the growth [11]?
A: The growth was 92.7%.

Q: And the growth [12]?
A: The growth was 40.4%.

Q: What about the growth [13] of the same compound?
A: Its growth is 46.6%.

Q: And the growth [14]?
A: Its growth is 30.9%.

Q: What about the growth [15] of the same compound?
A: Its growth is 58.9%.

Q: And the growth [16]?
A: Its growth is 59.2%.

Q: And the growth [17]?
A: Its growth is 29.1%.

Q: And the growth [18]?
A: The growth was 55%.

Q: And the growth [20]?
A: Its growth is -29.8% (active).

Q: With `O=C(O)c1ccc(-n2cc(CNc3cccc(Cl)c3)c(-c3ccc(F)cc3)n2)cc1` as the compound, how does the growth [1] read?
A: Its growth is 80.7%.

Q: And the growth [2]?
A: The growth was 111%.

Q: What about the growth [3] of the same compound?
A: Its growth is 120%.

Q: And the growth [4]?
A: The growth was 99.3%.

Q: And the growth [5]?
A: The growth was 101%.

Q: And the growth [6]?
A: Its growth is 94%.

Q: And the growth [7]?
A: Its growth is 91.7%.

Q: What about the growth [8] of the same compound?
A: Its growth is 74.3%.

Q: What about the growth [9] of the same compound?
A: The growth was 74.2%.

Q: And the growth [10]?
A: Its growth is 101%.

Q: What about the growth [11] of the same compound?
A: The growth was 96.1%.

Q: What about the growth [12] of the same compound?
A: The growth was 90.5%.

Q: And the growth [13]?
A: The growth was 98.5%.

Q: And the growth [14]?
A: Its growth is 94.4%.

Q: What about the growth [15] of the same compound?
A: The growth was 127%.

Q: What about the growth [16] of the same compound?
A: Its growth is 89.6%.

Q: And the growth [17]?
A: The growth was 89.9%.

Q: What about the growth [18] of the same compound?
A: The growth was 72.5%.

Q: And the growth [19]?
A: Its growth is 94%.

Q: What about the growth [20] of the same compound?
A: Its growth is 80%.
